Compounds with a hit are over-represented: about 3.5% of the library has one in this group of screens.
TEAD-YAP inh: TEAD-YAP interaction inhibition; inhibition, % at 9.12 µM; HEK-TIYL cells, TEAD-Gal4/YAP UAS-luciferase luminescence; AID 1259422; actives 1.4% (n = 640,000); in the data active = inhibition above about 32%;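 also: 0% = median of test compound wells and 100% = reference inhibitor wells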
GPR151 activ: activators of human GPR151 | actives 1% (n = 650,000) | PathHunter beta-arrestin GPR151 cells, luminescence | activation, % at 11.2 µM | Q8TDV0 | AID 1508602; in the data active = activation above about 4.9%;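 also: 0% = median of compound wells and 100% = cells with positive control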
Target sequence (Q8TDV0 whole entry, looked up): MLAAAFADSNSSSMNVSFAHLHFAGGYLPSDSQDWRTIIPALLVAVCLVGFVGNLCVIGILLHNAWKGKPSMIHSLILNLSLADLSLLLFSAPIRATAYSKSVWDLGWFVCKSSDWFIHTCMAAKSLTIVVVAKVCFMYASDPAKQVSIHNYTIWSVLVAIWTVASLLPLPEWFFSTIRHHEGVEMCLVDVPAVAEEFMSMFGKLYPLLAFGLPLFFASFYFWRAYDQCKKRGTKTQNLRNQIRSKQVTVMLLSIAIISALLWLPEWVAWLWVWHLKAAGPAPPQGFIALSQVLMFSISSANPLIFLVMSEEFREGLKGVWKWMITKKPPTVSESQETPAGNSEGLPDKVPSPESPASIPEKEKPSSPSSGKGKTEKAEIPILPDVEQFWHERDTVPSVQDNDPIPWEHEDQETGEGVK
FBW7 activator: human FBW7 E3 ligase activation, primary screen; AlphaScreen FBW7–phospho-cyclin E peptide binding, activator screen; normalized activity (activation), % at 26.1 µM; Q969H0; AID 1259310; actives 0.13% (n = 650,000); in the data active = normalized activity above about 1.9%;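 also: purified mutant Fbw7 with reduced substrate affinity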
MITF primary: inhibitors of human MITF; AlphaScreen MITF homodimerization, bead proximity signal; inhibition, % at 2.6 µM; actives 0.91% (n = 650,000); AID 1259374; in the data active = inhibition above about 50%;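 also: 0% = vehicle wells with protein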
Active calls of the source: *; ! = repeats disagree.

SMILES	TEAD-YAP inh	GPR151 activ	FBW7 activator	MITF primary
Cc1cc(C(C#N)c2ccc(Cl)cc2Cl)n2ncnc2n1 (stereo unspecified)	6.9	-0.6	0.4	13.8
O=C(c1ccc(OCc2ccccc2)cc1)N1CCCC1	84.4*	-9.0	0.4	14.2
COc1ccc(CC(=O)Nc2cc3cc(-c4cnn(C)c4)ccc3cn2)cc1	72.2*	-1.1	-0.1	6.3
CC(C)c1ccc(S(=O)(=O)c2cc3ccccc3oc2=O)cc1	-4.7	-0.8	0.1	10.1
COc1ccc(CCNc2cc(C)nc(Oc3ccccc3)n2)cc1	34.5*	3.1	0.1	19.1
COc1cccc(/C=N/Nc2ncnc3nc[nH]c23)c1	47.5*	-3.2	-0.2	8.4
c1ccc(-c2nn3cnnc3c3ccccc23)cc1	-14.9	1.1	-0.2	6.3
CCCN1C(=O)/C(=C/c2ccco2)SC1=S	-6.9	-1.2	0.0	22.0
Cc1ccc(-c2cccc3cnc(Nc4ccc(-n5cnc(N6CCOCC6)n5)cc4)nc23)cn1	49.3*	0.2	0.7	1.4
CCSc1nc2c(c(=O)[nH]c(=O)n2C)n1CCc1ccc(OC)cc1	42.6*	0.0	0.1	-11.9
CCc1ccccc1NC1C=CS(=O)(=O)C1 (stereo unspecified)	33.7*	0.7	0.2	14.1
CCC1CCCCN1C(=O)CSc1nc2nc(C)c(Cc3ccccc3Cl)c(C)n2n1 (stereo unspecified)	-8.8	-0.5	0.3	25.2
Cc1sc2ncnc(SCc3cc(=O)oc4cc(O)c(O)cc34)c2c1C	9.4	-1.5	-0.3	63.9*
Cc1cc(C)c(CSc2nnnn2-c2ccc(C(N)=O)cc2)c(C)c1	61.1*	-1.7	0.5	18.6
CC(=O)c1c(C)[nH]c(C(=O)Nc2ccc(C)cn2)c1C	53.0*	-1.1	0.0	0.8
Cc1ccc(NC(=O)Cn2c(C)cc(=O)c3ccccc32)cc1C	44.6*	3.4	0.8	9.7
C=CCOc1ccc(C(=O)N2CCc3c(nc(N4CC(C)OC(C)C4)[nH]c3=O)C2)cc1 (stereo unspecified)	-2.9	0.4	7.4*	-1.0
CCCNc1ccc2ncc(-c3cccc(O)c3)n2n1	0.1	-0.8	-0.1	-15.1
COc1ccc(C2C(C(=O)N(C)Cc3ccccc3)c3ccccc3C(=O)N2Cc2ccc(F)cc2)cc1 (stereo unspecified)	-2.5	0.5	0.1	19.7
CCOc1ccc(OCC)c(NS(=O)(=O)c2c[nH]c(C(=O)OC)c2)c1	53.4*	-1.1	-0.1	-7.0
O=C(CNc1ccccc1)N/N=C/c1cc([N+](=O)[O-])ccc1O	23.3	4.7	-0.2	54.0*
O=C(O)c1ccc2nc(Cc3ccccc3)[nH]c2c1	2.3	-0.5	-0.1	-3.9
COCCCNCCOCCOc1ccc(C)cc1[N+](=O)[O-]	5.6	-0.2	-0.1	30.4
Cc1c2c(=O)n(-c3nc4ccccc4s3)[nH]c2cc(=O)n1Cc1ccccc1	-3.0	1.4	-0.1	71.5*
CCc1ccccc1NC(=O)Cn1ncc2c1-c1ccccc1OC2	-3.8	0.3	-0.2	5.4
SMILES	TEAD-YAP inh	GPR151 activ	FBW7 activator	MITF primary
CN(C)N1C(N)=C(C#N)C(c2cccnc2)C2=C1CC(c1ccccc1)CC2=O (stereo unspecified)	-13.7	-1.4	-0.4	3.4
O=c1c(Cl)c(Cl)cnn1Cc1ccccc1Cl	33.4*	0.6	0.6	12.7
CC(=O)c1cccc(-c2ncc(C(=O)NCCc3ccc(O)cc3)s2)c1	2.2	0.9	0.0	6.0
NC(=O)/C(=C\c1ccccc1)NC(=O)c1ccccc1Cl	5.2	0.2	0.0	-14.4
CCCN(CCC)CCCNC(=O)C(=O)Nc1ccc(C)cc1	2.6	0.0	0.2	5.2
COc1ccc(Cl)c2sc(NC(=O)c3ccco3)nc12	4.5	2.6	2.1*	0.2
O=C(NCc1nnc(SCc2ccccc2)o1)c1ccc(F)cc1	58.3*	-1.2	0.1	7.1
COc1cc(OC)cc(-n2nc(C(=O)N3CCCCCC3)c3ccccc3c2=O)c1	-3.3	1.4	0.1	0.4
CCOC(=O)c1c(N)sc2c1CCC/C2=N\O	52.6*	-0.6	-0.3	6.0
COCCNc1ccc2ncc(-c3ccc4c(c3)OCO4)n2n1	39.3*	1.5	0.1	3.6
Nc1nc(Nc2ccccc2)cc(Nc2ccc(N3CCOCC3)cc2)n1	15.0	-1.7	-0.2	5.1
CC(=O)NC(=S)NNC(=O)c1ccccc1I	-1.4	-1.2	-0.5	2.7
Cn1c(C(=O)NCCC2=CCCCC2)cc2c(=O)n(C)c3ccccc3c21	-0.9	1.1	0.0	6.5
CCOc1ccc(NC(=O)C2c3ccccc3C(=O)N(C3CCCCC3)C2c2ccc(OC)cc2)cc1 (stereo unspecified)	0.6	0.0	0.3	5.5
CCCc1ccc2c(N)c(C(=O)c3ccc([N+](=O)[O-])cc3)sc2n1	0.7	0.0	-0.1	4.8
CCNC(=O)COC(=O)c1cc(-c2ccco2)nc2ccccc12	2.7	-0.3	-0.1	47.6
COCc1ccc(-c2ccc(OC3CCNCC3)cc2)cc1	37.6*	-0.1	-0.1	-5.0
O=C1OC(c2cc(Cl)ccc2Cl)=N/C1=C\c1ccc(Cl)cc1Cl	3.9	0.6	-0.1	-21.1
c1ccc(-n2cnc3c(NCc4nc5ccccc5[nH]4)nc(N4CCOCC4)nc32)cc1	82.2*	-0.1	0.0	10.4
Cc1[nH]ncc1-c1ccc(NC(=O)C2COc3c(F)cccc3C2)c(OCCN(C)C)c1 (stereo unspecified)	0.4	-1.7	0.0	0.3
CCN1C(=O)/C(=N\N2C(=O)CSC2=S)c2ccccc21	3.6	-0.2	-0.1	16.1
COC(=O)c1cc(NC(C)=O)c(Cl)c(NC(C)=O)c1	4.2	-1.3	0.1	26.2
c1ccc2c(Nc3nc4ncnc(Nc5ccc(N6CCOCC6)cc5)c4[nH]3)nccc2c1	40.5*	0.3	-0.2	45.2
OC(COc1ccccc1)CN1CCOCC1 (stereo unspecified)	1.4	-0.2	-0.1	-1.4
CC1CCc2cc(F)cc3c(O)c(C(=O)Nc4ccccn4)c(=O)n1c23 (stereo unspecified)	10.2	0.2	2.0*	7.7
SMILES	TEAD-YAP inh	GPR151 activ	FBW7 activator	MITF primary
CC(C)Cc1ccc(C(C)C(=O)O)cc1 (stereo unspecified)	9.8	0.2	0.0	2.4
CCC1CN(CCC(=O)N2CCC(O)(c3ccccn3)CC2)Cc2cc(OC)ccc2O1 (stereo unspecified)	3.3	-0.6	0.1	9.6
CC1Cc2cc(S(=O)(=O)N(C)CC(=O)Nc3cccnc3)ccc2N1C(=O)C1CC1 (stereo unspecified)	39.3*	-1.3	-0.2	8.1
O=C(OCc1ccccc1)c1cc(Cl)ccc1[N+](=O)[O-]	5.5	-1.2	-0.2	4.1
O=c1[nH]c(N/N=C/c2ccccc2O)nc2ccccc12	72.0*	-3.2	-0.2	77.7*
CCOC(=O)CN1CCN(c2ccc(Br)cn2)CC1	44.5*	-0.5	0.2	-8.0
Cc1cccc(C(=O)N2CCCC(C(=O)Nc3cccc(-c4ccc(F)cc4)c3)C2)n1 (stereo unspecified)	15.6	-0.2	0.0	-12.4
CCOc1ccc(NC(=O)c2ccc(F)c(S(=O)(=O)N(CC)Cc3ccccc3)c2)cc1	61.7*	-1.1	-0.2	3.3
COc1ccc(S(=O)(=O)N(Cc2ccccc2)c2ccccc2C(=O)NC2CC2)cc1	46.9*	0.5	1.6	3.8
COc1ccc(CCNC(=O)c2ccc3nc(Nc4ccc(-n5ccnc5)cc4)sc3c2)cc1	62.2*	1.7	0.2	11.3

Source: PubChem BioAssay (The Scripps Research Institute Molecular Screening Center)
